According to PubChem BioAssay (NCI):
About 83,000 compounds went through this panel and 20% of them were active in at least one assay; those are over-represented in the sample as a whole.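 Growth was measured after 48 h exposure to one concentration of compound in 96-well plates. Values under 10 count as active.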 Unmarked numbers belong to inactive results. Activity calls are given as the source filed them.

Tested on: UACC-62 melanoma
Experiment: NCI-60 one-dose screen, 48 h (100 = growth as untreated, 0 = no growth, -100 = all killed)
Details: 10 µM unless noted

Q: With CN1CCN(c2ccc(Nc3nc(NCCNC(=O)c4ccc(F)cc4)c4sccc4n3)cc2)CC1 as the molecule, how does the growth read?
A: The growth was 33.8%.

Q: With O=[N+]([O-])c1ccc(NC(=S)NNC(=S)Nc2ccc(Br)cc2)cc1 as the molecule, how does the growth read?
A: Its growth is 48.5%.

Q: For C/C(=N\NC(=O)/C=C/CC(=O)O)c1nnn(-c2ccc([N+](=O)[O-])cc2)c1C, which growth is on record?
A: The growth was 101%.

Q: With CN1CCN(c2ccc(Nc3nc(NCCCNS(=O)(=O)c4ccc(F)cc4)c4sccc4n3)cc2)CC1 as the molecule, how does the growth read?
A: The growth was 21.1%.

Q: For N#CC1=C2NCCCNc3oc(nc3C#N)Cc3ccccc3CC(=N1)O2, which growth is on record?
A: The growth was 87.5%.

Q: For COc1ccccc1/C=C1\Oc2ccc(O)c(O)c2C1=O, which growth is on record?
A: Its growth is 92.1%.

Q: How did the growth turn out when COc1ccc(NC2=C(Br)C(=O)C(C)=C(C)C2=O)cc1OC was run?
A: The growth was 88%.

Q: How did the growth turn out when O=C(Nc1ccc(N=Cc2c(O)[nH]c3ccccc23)cc1)Nc1ccc(S(=O)(=O)Nc2ncccn2)cc1 was run?
A: Its growth is 103%.

Q: With NC(=O)c1c(NC(=O)c2ccc(C(F)(F)F)cc2)sc2c1CCC(=O)C2 as the molecule, how does the growth read?
A: The growth was -24.9% (active).

Q: For O=C(/C=C/c1cccc(Br)c1)c1cccc(OCCCCOc2cccc(C(=O)/C=C/c3cccc(Br)c3)c2)c1, which growth is on record?
A: Its growth is 98.3%.

Q: How did the growth turn out when O=C(CCCCCCNC(=O)c1csc(Br)n1)NO was run?
A: The growth was 14.4%.

Q: With CC1CC(=O)C2=C(C1)Nc1ccc(Br)cc1CC2c1c[nH]c2ccc(Br)cc12 (configuration not stated) as the molecule, how does the growth read?
A: The growth was 42.1%.

Q: With C#CCN(C)CCCOc1ccc(NCc2ccc(C(=O)NO)cc2)cc1Cl as the molecule, how does the growth read?
A: The growth was -6.34% (active).

Q: With CC(=O)Nc1nc(C)c(-c2csc(Nc3ccccc3)n2)s1 as the molecule, how does the growth read?
A: The growth was 21.4%.

Q: Which growth does the source give for Cc1csc(/N=C(N)/N=C(\N)c2cccc(C#N)c2)n1 here?
A: Its growth is 52.1%.

Q: Which growth does the source give for Clc1cccc(/C=N/Nc2nc(N/N=C/c3cccc(Cl)c3)nc(N3CCCCC3)n2)c1 here?
A: Its growth is 79.2%.

Q: Which growth does the source give for O=C1[C@H]2Cc3c([nH]c4ccccc34)[C@H](c3ccc(Br)cc3)N2C(=O)CN1C1CCN(CC2CCCCC2)CC1 here?
A: Its growth is 96.7%.

Q: How did the growth turn out when Cc1[nH]c(C(=O)Nc2ccc(C(=O)NCC3CCNCC3)cc2OC(C)C)c(Cl)c1Cl was run?
A: The growth was 98.8%.

Q: How did the growth turn out when CCN(CC)S(=O)(=O)c1ccc(-c2nc(C(Cl)Cl)nc3cc(-c4ccc(F)cc4)nn23)cc1 was run?
A: Its growth is 54.2%.

Q: How did the growth turn out when C/C(=N/N)c1nnn(-c2ccc(Br)cc2)c1C was run?
A: Its growth is 98.1%.

Q: How did the growth turn out when CC1=C(C)C(=O)C(Nc2cccc(C)c2)=C(Br)C1=O was run?
A: The growth was 94.4%.

Q: Cc1ccc(C(=O)Nc2ccc(CNCCN3CCNCC3)c(C(F)(F)F)c2)cc1C#Cc1cnc2cccnn12 was tested. Which growth did it give?
A: The growth was -41% (active).

Tested on: LOX IMVI melanoma
Experiment: as above
Details: 10 µM unless noted

Q: How did the growth turn out when C#C[C@]1(O)CC[C@H]2[C@@H]3CC=C4c5sc(Nc6cc(C)cc(C)c6)nc5CC[C@]4(C)[C@H]3CC[C@@]21C was run?
A: Its growth is -68.3% (active).

Q: Which growth does the source give for CCCC[n+]1ccc(SCC(=O)n2ccc3ccccc32)c2ccccc21 here?
A: Its growth is 101%.

Q: CC(C)(C)c1cc(NC(=O)Nc2ccc(-c3cn4c5c(sc4n3)CCc3cn(CCCN4CCCCC4)cc3-5)cc2)no1 was tested. Which growth did it give?
A: Its growth is -96.2% (active).

Q: Which growth does the source give for CCCCCCNC(=O)Oc1ccc(/C(=C(/C)c2ccc(OC)cc2)c2ccc(OCCN3CCCCCC3)cc2)cc1 here?
A: The growth was -94.2% (active).

Q: Cn1cc(-c2cc3ncnc(Nc4ccc(CC(=O)Nc5nc(C(C)(C)C)cs5)cc4)c3s2)cn1 was tested. Which growth did it give?
A: Its growth is 26.3%.

Q: With O=C(CCCCCC/C=C\c1csc(Br)n1)NO as the molecule, how does the growth read?
A: The growth was 70.1%.

Q: With COc1ccc(C(=O)c2c(N)c(C#N)cn2-c2ccc(Cl)cc2Cl)cc1 as the molecule, how does the growth read?
A: Its growth is 84%.

Q: How did the growth turn out when Cc1ccc2c(n1)C(=O)C(Cl)=C(Nc1cccc(C(F)(F)F)c1)C2=O was run?
A: Its growth is -61.8% (active).

Q: Which growth does the source give for O=C1[C@H]2Cc3c([nH]c4ccccc34)[C@H](c3ccc(Cl)cc3)N2C(=O)CN1C1CCN(CC2CCCCC2)CC1 here?
A: Its growth is -79.5% (active).

Q: For COc1ccc(/C=N/NC(=O)c2c(N)nn(C)c2Nc2ccccc2)cc1, which growth is on record?
A: Its growth is 18.9%.

Q: How did the growth turn out when Fc1ccc2nc(-c3cnn4cccnc34)sc2c1 was run?
A: Its growth is 92.9%.

Q: O=C(/C=C/c1cccc(F)c1)c1cccc(OCCCCOc2cccc(C(=O)/C=C/c3cccc(F)c3)c2)c1 was tested. Which growth did it give?
A: Its growth is 95.2%.

Q: How did the growth turn out when O=C(COc1ccc(/C=C2\C(=O)Nc3ccc(Cl)cc32)cc1)Nc1ccc(Cl)cc1 was run?
A: Its growth is 1.2% (active).

Q: O=C(Nc1cccc(Cl)c1)Nc1nc2cc([N+](=O)[O-])ccc2o1 was tested. Which growth did it give?
A: Its growth is 40.4%.

Q: COc1ccc(NC(=O)CCCCCCNC(=O)C(O)(O)C(F)(F)F)cc1 was tested. Which growth did it give?
A: Its growth is 35.2%.

Q: CC(=O)N(O)CCCCCNC(=O)CCC(=O)N(O)CCCCCNC(=O)CCC(=O)N(O)CCCCCN(CCCCCCCCCC[P+](c1ccccc1)(c1ccccc1)c1ccccc1)CCCCCCCCCC[P+](c1ccccc1)(c1ccccc1)c1ccccc1 was tested. Which growth did it give?
A: Its growth is -15% (active).

Q: Cc1cc(Br)ccc1-n1cc(C#N)c(N)c1C(=O)c1ccc(Br)cc1 was tested. Which growth did it give?
A: Its growth is 96.6%.

Q: How did the growth turn out when CN(C)S(=O)(=O)c1ccc(-c2nc(C(Cl)Cl)nc3cc(-c4ccccc4)nn23)cc1 was run?
A: The growth was 44.5%.

Q: How did the growth turn out when CN1CCN(c2ccc(Nc3nc(NCCNC(=O)c4ccc(F)cc4)c4sccc4n3)cc2)CC1 was run?
A: Its growth is 8.7% (active).

Q: Which growth does the source give for O=[N+]([O-])c1ccc(NC(=S)NNC(=S)Nc2ccc(Br)cc2)cc1 here?
A: Its growth is 60.9%.

Q: With C/C(=N\NC(=O)/C=C/CC(=O)O)c1nnn(-c2ccc([N+](=O)[O-])cc2)c1C as the molecule, how does the growth read?
A: The growth was 101%.

Q: How did the growth turn out when CN1CCN(c2ccc(Nc3nc(NCCCNS(=O)(=O)c4ccc(F)cc4)c4sccc4n3)cc2)CC1 was run?
A: The growth was -5.7% (active).

Q: For N#CC1=C2NCCCNc3oc(nc3C#N)Cc3ccccc3CC(=N1)O2, which growth is on record?
A: The growth was 8.01% (active).

Q: With COc1ccccc1/C=C1\Oc2ccc(O)c(O)c2C1=O as the molecule, how does the growth read?
A: Its growth is 83.5%.

Q: For COc1ccc(NC2=C(Br)C(=O)C(C)=C(C)C2=O)cc1OC, which growth is on record?
A: The growth was 73.7%.

Q: With O=C(Nc1ccc(N=Cc2c(O)[nH]c3ccccc23)cc1)Nc1ccc(S(=O)(=O)Nc2ncccn2)cc1 as the molecule, how does the growth read?
A: The growth was 101%.

Q: How did the growth turn out when NC(=O)c1c(NC(=O)c2ccc(C(F)(F)F)cc2)sc2c1CCC(=O)C2 was run?
A: Its growth is -37.2% (active).

Q: For O=C(/C=C/c1cccc(Br)c1)c1cccc(OCCCCOc2cccc(C(=O)/C=C/c3cccc(Br)c3)c2)c1, which growth is on record?
A: The growth was 96.6%.

Q: How did the growth turn out when O=C(CCCCCCNC(=O)c1csc(Br)n1)NO was run?
A: Its growth is 13.8%.

Q: With CC1CC(=O)C2=C(C1)Nc1ccc(Br)cc1CC2c1c[nH]c2ccc(Br)cc12 (configuration not stated) as the molecule, how does the growth read?
A: The growth was 34.9%.

Q: For C#CCN(C)CCCOc1ccc(NCc2ccc(C(=O)NO)cc2)cc1Cl, which growth is on record?
A: Its growth is 10.6%.

Q: With CC(=O)Nc1nc(C)c(-c2csc(Nc3ccccc3)n2)s1 as the molecule, how does the growth read?
A: The growth was 21.4%.

Q: How did the growth turn out when Cc1csc(/N=C(N)/N=C(\N)c2cccc(C#N)c2)n1 was run?
A: The growth was 78.1%.

Q: Which growth does the source give for Clc1cccc(/C=N/Nc2nc(N/N=C/c3cccc(Cl)c3)nc(N3CCCCC3)n2)c1 here?
A: Its growth is 105%.

Q: Which growth does the source give for O=C1[C@H]2Cc3c([nH]c4ccccc34)[C@H](c3ccc(Br)cc3)N2C(=O)CN1C1CCN(CC2CCCCC2)CC1 here?
A: Its growth is -69.2% (active).

Q: How did the growth turn out when Cc1[nH]c(C(=O)Nc2ccc(C(=O)NCC3CCNCC3)cc2OC(C)C)c(Cl)c1Cl was run?
A: The growth was 9.32% (active).

Q: With CCN(CC)S(=O)(=O)c1ccc(-c2nc(C(Cl)Cl)nc3cc(-c4ccc(F)cc4)nn23)cc1 as the molecule, how does the growth read?
A: The growth was 32%.

Q: How did the growth turn out when C/C(=N/N)c1nnn(-c2ccc(Br)cc2)c1C was run?
A: Its growth is 86.2%.

Q: With CC1=C(C)C(=O)C(Nc2cccc(C)c2)=C(Br)C1=O as the molecule, how does the growth read?
A: Its growth is 58.1%.

Q: Which growth does the source give for Cc1ccc(C(=O)Nc2ccc(CNCCN3CCNCC3)c(C(F)(F)F)c2)cc1C#Cc1cnc2cccnn12 here?
A: The growth was -86.1% (active).
